# Columns and labels:
# [1] = target: Tyrosine-protein kinase SYK (Homo sapiens) (UniProt P43405); conditions: at 1 µM
# [2] = target: T1, Tyrosine-protein kinase Tec (Homo sapiens) (UniProt P42680); conditions: at 0.1 µM
# T1 sequence (whole entry): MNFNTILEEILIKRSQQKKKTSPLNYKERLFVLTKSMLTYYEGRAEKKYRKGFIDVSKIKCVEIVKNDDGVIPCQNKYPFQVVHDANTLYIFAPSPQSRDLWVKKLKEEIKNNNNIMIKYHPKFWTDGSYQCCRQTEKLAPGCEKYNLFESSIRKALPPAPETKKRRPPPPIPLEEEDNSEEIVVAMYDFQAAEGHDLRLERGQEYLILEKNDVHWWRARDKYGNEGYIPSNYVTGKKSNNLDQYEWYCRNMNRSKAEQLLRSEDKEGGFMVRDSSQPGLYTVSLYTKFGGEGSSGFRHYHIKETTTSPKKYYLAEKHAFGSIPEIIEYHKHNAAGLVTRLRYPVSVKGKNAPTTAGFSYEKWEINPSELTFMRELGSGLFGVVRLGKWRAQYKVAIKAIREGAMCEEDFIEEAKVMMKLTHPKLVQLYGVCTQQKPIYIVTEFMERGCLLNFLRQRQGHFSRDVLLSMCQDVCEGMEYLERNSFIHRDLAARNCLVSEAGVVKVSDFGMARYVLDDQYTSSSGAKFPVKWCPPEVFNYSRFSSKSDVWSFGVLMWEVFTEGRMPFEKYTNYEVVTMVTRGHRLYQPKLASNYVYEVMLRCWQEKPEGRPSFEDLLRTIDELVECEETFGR
# [3] = target: T1, Tyrosine-protein kinase Tec (Homo sapiens); conditions: at 1 µM
# [4] = target: Angiopoietin-1 receptor (Homo sapiens) (UniProt Q02763); conditions: at 0.1 µM
# [5] = target: Angiopoietin-1 receptor (Homo sapiens) (UniProt Q02763); conditions: at 1 µM
# [6] = target: T2, Non-receptor tyrosine-protein kinase TNK1 (Homo sapiens) (UniProt Q13470); conditions: at 0.1 µM
# T2 sequence (whole entry): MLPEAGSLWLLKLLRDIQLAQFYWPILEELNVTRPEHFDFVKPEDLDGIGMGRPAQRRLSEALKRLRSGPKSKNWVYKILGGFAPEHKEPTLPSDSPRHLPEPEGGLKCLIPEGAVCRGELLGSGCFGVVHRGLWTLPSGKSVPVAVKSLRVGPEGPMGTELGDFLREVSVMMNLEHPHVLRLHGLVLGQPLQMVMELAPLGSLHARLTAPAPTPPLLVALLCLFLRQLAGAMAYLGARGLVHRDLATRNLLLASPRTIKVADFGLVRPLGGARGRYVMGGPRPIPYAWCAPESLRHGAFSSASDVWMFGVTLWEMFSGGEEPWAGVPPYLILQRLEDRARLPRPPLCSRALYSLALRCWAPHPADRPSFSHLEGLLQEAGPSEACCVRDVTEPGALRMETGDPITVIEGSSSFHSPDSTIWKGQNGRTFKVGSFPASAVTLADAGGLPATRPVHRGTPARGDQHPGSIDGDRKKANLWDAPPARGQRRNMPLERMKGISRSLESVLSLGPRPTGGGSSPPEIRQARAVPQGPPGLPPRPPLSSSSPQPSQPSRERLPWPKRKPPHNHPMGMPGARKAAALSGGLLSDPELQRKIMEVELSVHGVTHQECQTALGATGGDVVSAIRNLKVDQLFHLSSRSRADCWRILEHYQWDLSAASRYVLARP
# [7] = target: T2, Non-receptor tyrosine-protein kinase TNK1 (Homo sapiens); conditions: at 1 µM
# [8] = target: Activated CDC42 kinase 1 (Homo sapiens) (UniProt Q07912); conditions: at 0.1 µM
# [9] = target: Activated CDC42 kinase 1 (Homo sapiens) (UniProt Q07912); conditions: at 1 µM
# [10] = target: High affinity nerve growth factor receptor (Homo sapiens) (UniProt P04629); conditions: at 0.1 µM
# [11] = target: High affinity nerve growth factor receptor (Homo sapiens) (UniProt P04629); conditions: at 1 µM
# [12] = target: BDNF/NT-3 growth factors receptor (Homo sapiens) (UniProt Q16620); conditions: at 0.1 µM
# [13] = target: BDNF/NT-3 growth factors receptor (Homo sapiens) (UniProt Q16620); conditions: at 1 µM
# [14] = target: NT-3 growth factor receptor (Homo sapiens) (UniProt Q16288); conditions: at 0.1 µM
# [15] = target: NT-3 growth factor receptor (Homo sapiens) (UniProt Q16288); conditions: at 1 µM
# [16] = target: T3, Tyrosine-protein kinase TXK (Homo sapiens) (UniProt P42681); conditions: at 0.1 µM
# T3 sequence (whole entry): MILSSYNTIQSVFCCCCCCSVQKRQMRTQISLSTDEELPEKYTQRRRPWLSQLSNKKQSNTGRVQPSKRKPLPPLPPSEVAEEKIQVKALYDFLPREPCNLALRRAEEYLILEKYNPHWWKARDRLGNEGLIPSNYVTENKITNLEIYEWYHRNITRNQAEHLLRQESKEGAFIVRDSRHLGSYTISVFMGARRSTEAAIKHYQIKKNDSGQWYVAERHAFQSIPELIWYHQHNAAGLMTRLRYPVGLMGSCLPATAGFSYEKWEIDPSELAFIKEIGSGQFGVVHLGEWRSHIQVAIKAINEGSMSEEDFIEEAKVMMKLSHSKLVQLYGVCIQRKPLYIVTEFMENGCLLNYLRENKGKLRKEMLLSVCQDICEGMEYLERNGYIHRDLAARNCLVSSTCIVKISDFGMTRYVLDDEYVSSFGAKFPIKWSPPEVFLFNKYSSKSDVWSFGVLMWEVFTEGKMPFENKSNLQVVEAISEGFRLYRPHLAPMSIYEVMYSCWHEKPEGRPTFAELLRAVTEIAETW
# [17] = target: T3, Tyrosine-protein kinase TXK (Homo sapiens); conditions: at 1 µM
# [18] = target: Non-receptor tyrosine-protein kinase TYK2 (Homo sapiens) (UniProt P29597); conditions: at 0.1 µM;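 also: each value is a mean of the inhibition readings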
# [19] = target: T4, Dual specificity protein kinase TTK (Homo sapiens) (UniProt P33981); conditions: at 1 µM;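 also: reported figures are mean TTK inhibition at 1 µM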
# T4 sequence (whole entry): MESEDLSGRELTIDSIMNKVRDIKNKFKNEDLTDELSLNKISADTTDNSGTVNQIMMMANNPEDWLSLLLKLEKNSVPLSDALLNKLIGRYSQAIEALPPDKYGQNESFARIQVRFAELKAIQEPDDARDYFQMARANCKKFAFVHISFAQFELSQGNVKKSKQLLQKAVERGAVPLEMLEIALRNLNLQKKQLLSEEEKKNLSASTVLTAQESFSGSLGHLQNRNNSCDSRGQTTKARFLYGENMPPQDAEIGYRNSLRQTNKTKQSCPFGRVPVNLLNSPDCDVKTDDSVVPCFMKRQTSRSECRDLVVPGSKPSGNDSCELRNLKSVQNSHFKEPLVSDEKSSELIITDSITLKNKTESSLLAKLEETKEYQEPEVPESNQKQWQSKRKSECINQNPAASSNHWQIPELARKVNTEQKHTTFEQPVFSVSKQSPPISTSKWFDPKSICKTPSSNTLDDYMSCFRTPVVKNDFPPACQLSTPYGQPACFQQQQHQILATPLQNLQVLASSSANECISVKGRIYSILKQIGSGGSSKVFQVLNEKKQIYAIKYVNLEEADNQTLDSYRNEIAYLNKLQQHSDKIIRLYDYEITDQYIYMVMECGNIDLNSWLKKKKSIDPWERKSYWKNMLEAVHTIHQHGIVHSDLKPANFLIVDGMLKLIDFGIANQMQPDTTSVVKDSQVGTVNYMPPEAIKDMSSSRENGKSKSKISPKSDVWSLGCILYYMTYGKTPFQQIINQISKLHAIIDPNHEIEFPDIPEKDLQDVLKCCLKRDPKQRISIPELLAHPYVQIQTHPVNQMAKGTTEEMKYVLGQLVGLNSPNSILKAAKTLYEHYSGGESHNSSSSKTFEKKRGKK
# [20] = target: T5, Aurora kinase A (Homo sapiens) (UniProt O14965); conditions: at 0.1 µM;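 also: each reported value is a mean percent inhibition of Aurora-A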
# T5 sequence (whole entry): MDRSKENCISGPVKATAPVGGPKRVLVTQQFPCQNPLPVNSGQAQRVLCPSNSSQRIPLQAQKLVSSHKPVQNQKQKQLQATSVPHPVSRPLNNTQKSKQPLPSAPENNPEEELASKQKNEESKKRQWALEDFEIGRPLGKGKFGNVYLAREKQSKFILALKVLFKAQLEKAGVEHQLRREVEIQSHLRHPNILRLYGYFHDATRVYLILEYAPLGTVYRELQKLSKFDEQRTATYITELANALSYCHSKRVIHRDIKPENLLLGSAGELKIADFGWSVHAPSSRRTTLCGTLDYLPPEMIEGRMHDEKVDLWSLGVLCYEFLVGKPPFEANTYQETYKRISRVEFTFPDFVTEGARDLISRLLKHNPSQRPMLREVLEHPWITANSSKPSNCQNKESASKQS
# Sequence of High affinity nerve growth factor receptor (Homo sapiens) (P04629 33-796 limits assumed): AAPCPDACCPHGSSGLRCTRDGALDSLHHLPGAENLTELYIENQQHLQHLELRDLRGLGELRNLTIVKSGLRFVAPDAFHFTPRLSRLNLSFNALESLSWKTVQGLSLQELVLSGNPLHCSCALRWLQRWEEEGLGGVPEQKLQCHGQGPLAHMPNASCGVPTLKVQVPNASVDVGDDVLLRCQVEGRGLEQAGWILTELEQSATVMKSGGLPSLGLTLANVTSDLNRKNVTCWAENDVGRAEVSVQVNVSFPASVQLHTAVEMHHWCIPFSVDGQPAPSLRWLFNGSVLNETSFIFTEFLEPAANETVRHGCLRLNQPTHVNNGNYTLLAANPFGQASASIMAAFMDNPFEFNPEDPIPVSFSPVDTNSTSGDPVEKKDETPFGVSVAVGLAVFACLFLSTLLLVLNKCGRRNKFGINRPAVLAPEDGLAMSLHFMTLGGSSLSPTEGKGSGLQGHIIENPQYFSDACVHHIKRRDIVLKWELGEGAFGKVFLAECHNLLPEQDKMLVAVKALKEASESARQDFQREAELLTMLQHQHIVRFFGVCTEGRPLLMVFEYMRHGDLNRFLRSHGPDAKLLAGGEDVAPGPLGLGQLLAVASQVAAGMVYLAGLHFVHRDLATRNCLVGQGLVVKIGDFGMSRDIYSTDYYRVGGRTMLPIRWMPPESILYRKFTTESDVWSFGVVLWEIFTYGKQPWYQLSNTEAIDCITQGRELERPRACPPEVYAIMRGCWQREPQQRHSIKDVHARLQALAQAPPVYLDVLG
# Sequence of Angiopoietin-1 receptor (Homo sapiens) (Q02763 whole entry): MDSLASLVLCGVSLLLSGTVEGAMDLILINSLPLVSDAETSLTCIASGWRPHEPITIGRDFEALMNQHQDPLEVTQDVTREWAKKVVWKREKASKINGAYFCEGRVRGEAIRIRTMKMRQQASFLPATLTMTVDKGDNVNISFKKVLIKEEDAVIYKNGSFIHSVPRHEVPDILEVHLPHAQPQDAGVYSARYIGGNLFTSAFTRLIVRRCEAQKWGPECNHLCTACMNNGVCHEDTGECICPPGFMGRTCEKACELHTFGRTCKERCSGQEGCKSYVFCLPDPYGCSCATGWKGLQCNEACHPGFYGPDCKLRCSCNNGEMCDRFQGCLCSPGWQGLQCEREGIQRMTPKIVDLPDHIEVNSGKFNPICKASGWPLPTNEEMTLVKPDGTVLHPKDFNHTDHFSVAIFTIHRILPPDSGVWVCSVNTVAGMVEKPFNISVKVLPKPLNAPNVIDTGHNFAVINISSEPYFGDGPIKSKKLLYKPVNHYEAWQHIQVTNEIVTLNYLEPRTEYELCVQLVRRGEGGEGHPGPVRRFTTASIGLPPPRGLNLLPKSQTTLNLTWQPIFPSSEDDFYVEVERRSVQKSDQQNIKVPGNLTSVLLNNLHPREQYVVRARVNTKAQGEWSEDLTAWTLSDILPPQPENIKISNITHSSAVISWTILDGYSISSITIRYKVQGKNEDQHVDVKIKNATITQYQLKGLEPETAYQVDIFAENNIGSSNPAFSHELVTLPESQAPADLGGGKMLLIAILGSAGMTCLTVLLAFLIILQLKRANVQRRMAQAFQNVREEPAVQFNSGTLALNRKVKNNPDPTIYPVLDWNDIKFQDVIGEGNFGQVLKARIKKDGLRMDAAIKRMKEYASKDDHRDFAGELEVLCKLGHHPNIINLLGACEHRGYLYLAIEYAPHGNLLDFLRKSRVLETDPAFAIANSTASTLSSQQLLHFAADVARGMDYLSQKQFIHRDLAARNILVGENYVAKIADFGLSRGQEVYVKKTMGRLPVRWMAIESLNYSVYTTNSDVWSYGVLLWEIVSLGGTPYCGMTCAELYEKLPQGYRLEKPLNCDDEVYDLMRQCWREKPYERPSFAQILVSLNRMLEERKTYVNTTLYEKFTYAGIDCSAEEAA
# Sequence of BDNF/NT-3 growth factors receptor (Homo sapiens) (Q16620 32-822 limits assumed): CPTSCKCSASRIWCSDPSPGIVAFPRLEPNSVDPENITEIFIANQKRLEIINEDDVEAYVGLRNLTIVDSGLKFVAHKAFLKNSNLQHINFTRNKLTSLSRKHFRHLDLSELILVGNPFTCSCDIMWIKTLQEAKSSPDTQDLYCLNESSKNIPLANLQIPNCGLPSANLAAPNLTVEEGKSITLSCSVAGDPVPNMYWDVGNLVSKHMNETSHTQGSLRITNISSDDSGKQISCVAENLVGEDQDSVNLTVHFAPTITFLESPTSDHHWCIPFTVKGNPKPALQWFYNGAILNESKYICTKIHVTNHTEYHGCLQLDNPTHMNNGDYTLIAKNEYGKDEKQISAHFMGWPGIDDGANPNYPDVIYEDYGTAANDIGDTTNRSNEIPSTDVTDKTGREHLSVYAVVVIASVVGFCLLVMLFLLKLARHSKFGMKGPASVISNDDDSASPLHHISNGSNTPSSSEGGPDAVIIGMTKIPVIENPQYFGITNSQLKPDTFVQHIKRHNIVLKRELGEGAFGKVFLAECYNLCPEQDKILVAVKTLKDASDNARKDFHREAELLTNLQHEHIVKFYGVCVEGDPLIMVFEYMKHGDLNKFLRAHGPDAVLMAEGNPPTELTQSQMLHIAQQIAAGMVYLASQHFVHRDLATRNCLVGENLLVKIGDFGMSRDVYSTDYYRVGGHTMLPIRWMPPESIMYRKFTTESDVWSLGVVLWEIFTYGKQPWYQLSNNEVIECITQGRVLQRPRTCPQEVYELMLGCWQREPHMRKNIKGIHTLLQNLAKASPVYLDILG
# Sequence of NT-3 growth factor receptor (Homo sapiens) (Q16288 32-839 limits assumed): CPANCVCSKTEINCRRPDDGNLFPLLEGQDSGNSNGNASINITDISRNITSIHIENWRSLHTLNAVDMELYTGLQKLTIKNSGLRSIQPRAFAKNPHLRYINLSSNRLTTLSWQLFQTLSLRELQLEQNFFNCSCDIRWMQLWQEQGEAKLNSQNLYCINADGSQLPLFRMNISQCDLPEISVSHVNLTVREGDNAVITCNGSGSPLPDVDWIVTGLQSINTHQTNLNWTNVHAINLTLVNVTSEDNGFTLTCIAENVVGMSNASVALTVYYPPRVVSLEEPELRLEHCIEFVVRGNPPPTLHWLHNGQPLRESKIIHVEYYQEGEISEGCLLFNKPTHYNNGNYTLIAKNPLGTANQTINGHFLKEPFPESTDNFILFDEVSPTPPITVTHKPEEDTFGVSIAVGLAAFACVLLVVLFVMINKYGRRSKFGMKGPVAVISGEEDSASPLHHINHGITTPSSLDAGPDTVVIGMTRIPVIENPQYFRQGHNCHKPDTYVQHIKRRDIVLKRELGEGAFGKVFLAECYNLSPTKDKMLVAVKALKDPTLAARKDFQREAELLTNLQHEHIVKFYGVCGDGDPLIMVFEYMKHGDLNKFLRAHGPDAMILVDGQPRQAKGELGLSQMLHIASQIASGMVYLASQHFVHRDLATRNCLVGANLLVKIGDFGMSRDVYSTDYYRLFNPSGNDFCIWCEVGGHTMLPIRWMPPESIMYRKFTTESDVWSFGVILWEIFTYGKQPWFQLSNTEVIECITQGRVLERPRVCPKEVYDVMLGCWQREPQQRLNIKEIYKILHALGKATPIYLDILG
# Sequence of Activated CDC42 kinase 1 (Homo sapiens) (Q07912 whole entry, looked up): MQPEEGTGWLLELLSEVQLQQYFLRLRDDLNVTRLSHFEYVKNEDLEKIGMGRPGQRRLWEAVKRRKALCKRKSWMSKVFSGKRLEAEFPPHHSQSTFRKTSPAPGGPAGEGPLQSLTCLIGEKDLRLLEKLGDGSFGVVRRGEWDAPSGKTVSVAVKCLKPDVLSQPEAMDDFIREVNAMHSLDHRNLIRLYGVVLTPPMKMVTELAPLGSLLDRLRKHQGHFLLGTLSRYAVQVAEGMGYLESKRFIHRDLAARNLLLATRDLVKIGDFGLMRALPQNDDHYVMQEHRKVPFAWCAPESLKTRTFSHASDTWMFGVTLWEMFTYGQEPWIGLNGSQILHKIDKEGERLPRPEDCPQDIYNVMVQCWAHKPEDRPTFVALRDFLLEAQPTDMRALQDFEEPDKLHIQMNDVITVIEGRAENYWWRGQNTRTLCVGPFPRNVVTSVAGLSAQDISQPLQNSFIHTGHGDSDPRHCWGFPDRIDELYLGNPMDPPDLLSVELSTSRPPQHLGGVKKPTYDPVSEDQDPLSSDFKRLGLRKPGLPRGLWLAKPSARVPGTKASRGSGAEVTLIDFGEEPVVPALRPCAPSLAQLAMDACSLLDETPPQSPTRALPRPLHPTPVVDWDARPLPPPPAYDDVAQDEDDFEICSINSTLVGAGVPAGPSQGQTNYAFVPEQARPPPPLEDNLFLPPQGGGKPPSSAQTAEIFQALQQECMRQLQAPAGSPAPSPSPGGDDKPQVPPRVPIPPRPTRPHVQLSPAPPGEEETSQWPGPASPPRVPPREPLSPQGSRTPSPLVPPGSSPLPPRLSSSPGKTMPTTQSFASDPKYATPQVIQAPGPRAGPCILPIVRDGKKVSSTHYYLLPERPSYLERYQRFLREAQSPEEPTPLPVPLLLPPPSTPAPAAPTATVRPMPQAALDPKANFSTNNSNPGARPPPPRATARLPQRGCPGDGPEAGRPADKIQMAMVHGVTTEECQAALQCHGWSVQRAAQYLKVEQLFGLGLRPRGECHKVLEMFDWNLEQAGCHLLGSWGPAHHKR
Structure (SMILES),inhibition [1],inhibition [2],inhibition [3],inhibition [4],inhibition [5],inhibition [6],inhibition [7],inhibition [8],inhibition [9],inhibition [10],inhibition [11],inhibition [12],inhibition [13],inhibition [14],inhibition [15],inhibition [16],inhibition [17],inhibition [18],inhibition [19],inhibition [20]
O=C1NC(=O)C(c2ccc(Cl)cc2)=C1Nc1ccc(Cl)c(C(=O)O)c1,-0.32%,-1.66%,-1.1%,-0.19%,3.01%,-3.22%,0.53%,-0.36%,-0.48%,0.44%,0.46%,1.23%,0.65%,-1.8%,-0.55%,-0.87%,1.12%,0.04%,-3.54%,-3.12%
CCn1c(-c2nonc2N)nc2cncc(C(=O)N3CC[C@H](N)C3)c21,1.83%,4.37%,3.68%,11.3%,11.4%,2.94%,2.95%,1.08%,1.01%,0.41%,2.78%,4.37%,3.61%,2.56%,3.15%,3.09%,2.08%,-0.69%,2.6%,3.07%
O=C(Nc1n[nH]c2nc(-c3ccco3)c(Br)cc12)C1CC1,-0.45%,4.92%,9.1%,7.26%,13.7%,2.22%,-0.4%,0.93%,0.24%,3.1%,3.72%,-0.07%,1.56%,1.75%,4.33%,2.71%,5.55%,-1.26%,-3.66%,2.52%
CCn1c(-c2nonc2N)nc2c(C#CC(C)(C)O)nc(OC[C@@H](N)c3ccccc3)cc21,1.52%,1.68%,6.92%,1.25%,10.4%,-2.6%,2.87%,0.28%,5.21%,-0.3%,1.12%,-1.96%,0.07%,-1.23%,3.35%,6.5%,5.38%,2.72%,1.66%,1.81%
COc1ccccc1Nc1ncc(-c2ccccc2)o1,-4.41%,2.21%,7.28%,0.33%,6.44%,3.82%,13.8%,0.63%,3.33%,1.73%,4.51%,4.57%,8.84%,4.02%,9.48%,0.91%,6.86%,-6.02%,11.9%,4.71%
CS(=O)(=O)CCN(CC#N)Cc1ccc(-c2ccc3ncnc(Nc4ccc(OCc5cccc(F)c5)c(Cl)c4)c3c2)o1,1.94%,-2.12%,-1.96%,2.27%,1.84%,2.76%,23.2%,-0.59%,0.01%,2.64%,4.12%,1.7%,3.2%,1.69%,1.13%,-2.35%,-2.94%,-3.9%,5.67%,-2.58%
CS(=O)(=O)CCNCc1ccc(-c2ccc3ncnc(Nc4ccc(OCc5cccc(F)c5)c(C(F)(F)F)c4)c3c2)o1,1.13%,3.58%,4.26%,4.55%,5.67%,4.87%,10.5%,0.57%,1.13%,1.7%,-0.52%,2.14%,2.72%,2.59%,3.16%,3.11%,3.02%,-4.14%,7.39%,4.12%

# Reference: ChEMBL document CHEMBL1961873, “Compounds: GSK PKIS; Assays: Nanosyn kinase panel” (2012)
